This note sets out measurements from PubChem BioAssay (Tox21).

Results filed as inconclusive are left out. A call without a number means that no potency is given here. Active and inactive are the calls of the source. Calls come from the whole dose curve.
Potency is the fitted concentration of half-maximal effect.

The nature of this assay: qHTS assay for small molecules that induce genotoxicity in human embryonic kidney cells expressing luciferase-tagged ATAD5 - cell viability (AID 651634). Note: nearly all actives have a fitted effect of over 25% in size. To be noted: HEK293T ATAD5-luc cells viability, CellTiter-Fluor, 15.5 h; series mostly up to 83.3 µM. An excerpt:
National Center for Advancing Translational Sciences [NCATS]
NIH Chemical Genomics Center [NCGC]
U.S. Environmental Protection Agency [EPA]
National Institutes of Environmental Health Sciences [NIEHS]
National Toxicology Program [NTP]
U.S. Food and Drug Administration [FDA]
Enhanced Level of Genome Instability Gene 1 (ELG1; human ATAD5) protein levels increase in response to various types of DNA damage. Using a luciferase reporter-gene tagged with ElG1, a cell-based assay [developed by Kyungjae Myung, NHGRI, NIH] was used to measure the induction of ATAD5 in human embryonic kidney cells (HEK293T). So, increase in luciferase activity can be used to identify the compounds that cause genetic stress. In addition to genotoxicity, these cells were also used to test for cytotoxicity by measuring the protease activity within live cells.
Tox21 Assay Protocol Summary:
For cytotoxicity screening, 2,000 cells in 5 uL/well were dispensed into white, solid-bottom 1536-well plates using a Multidrop Combi (Thermo Scientific) dispenser. Following transfer of 23 nL compound or DMSO vehicle by a pin tool, the plates were incubated 15.5 hr at 37C and 5% CO2. 1 ul CellTiter-Fluor reagent (Promega, Madison, WI) was then added to each plate and following 30 min incubation at 37C, fluorescence intensity was quantified on a ViewLux CCD-based plate reader.
A general note: In qHTS, concentration-response curves come from the screen itself.
With `O=[N+]([O-])[O-].[Tl+]`, the Potency entry was “inactive”.

Consider `CC(C)=CC1C(C(=O)OC(C#N)c2cccc(Oc3ccccc3)c2)C1(C)C` (stereo not given), for which the Potency entry was “inactive”.

With `CCCCCCCCCCCCCCn1cc[n+](C)c1`, the Potency was 61.3 µM (active).

Take `N#CCCl`: the Potency result is “inactive”.

Take `COc1nc(C)nc(NC(=O)NS(=O)(=O)c2ccccc2Cl)n1`: the Potency entry is “inactive”.

In the case of `CN/C(=N\[N+](=O)[O-])NCc1cnc(Cl)s1`, the Potency entry was “inactive”.

Turning to `O=C(Cl)c1ccccc1F`, the Potency result is “inactive”.

In the case of `CN1CCc2cc(Cl)c(O)cc2[C@H]2c3ccccc3CC[C@@H]21`, the Potency entry is “inactive”.

On to `CCCCCON=O`, for which the Potency entry is “inactive”.

For the compound `C=Cc1cccc(CCl)c1`, the Potency entry was “inactive”.

Take `Cc1ccn2nc(S(=O)(=O)Nc3c(F)cccc3F)nc2n1`: the Potency result was “inactive”.

With `CC(C)=CCN1CC[C@@]2(C)c3cc(O)ccc3C[C@@H]1[C@@H]2C`, the Potency entry is “inactive”.

As to `Nc1c(Cl)c(Cl)c(Cl)c(Cl)c1Cl`, the Potency result was “inactive”.

On to `CC1(C)C(C=C(Cl)Cl)C1C(=O)OC(C#N)c1ccc(F)c(Oc2ccccc2)c1` (stereo not given), for which the Potency entry is “inactive”.

As to `ClC1(Cl)C2(Cl)C3(Cl)C4(Cl)C(Cl)(Cl)C5(Cl)C3(Cl)C1(Cl)C5(Cl)C24Cl` (stereo not given), the Potency result was “inactive”.

Consider `ClC(Cl)C(Cl)(Cl)Cl`, for which the Potency entry was “inactive”.

`O=[N+]([O-])c1cc(C(F)(F)F)c(Cl)c([N+](=O)[O-])c1Nc1ncc(C(F)(F)F)cc1Cl`: the Potency is 30.6 µM (active).

In the case of `CC(C)Br`, the Potency entry is “inactive”.

On to `CCc1cccc(C)c1N(C(=O)CCl)[C@@H](C)COC`, for which the Potency entry is “inactive”.

With `CCCCN(CCCC)C(=S)S`, the Potency entry was “inactive”.

For the compound `[Cl-].[Cl-].[Cl-].[Yb+3]`, the Potency entry was “inactive”.

Take `Cc1cccc(Cc2cnc[nH]2)c1C`: the Potency entry was “inactive”.

On to `CCN1CCC2(CC1)COc1cc3c(cc12)N(C(=O)c1ccc(-c2ccc(-c4nnc(C)o4)cc2C)cc1)CC3`, for which the Potency was 56.4 µM (active).

For the compound `O.O.O.O=C([O-])[C@H]([O-])[C@@H]([O-])C(=O)[O-].O=C([O-])[C@H]([O-])[C@@H]([O-])C(=O)[O-].[K+].[K+].[Sb+3].[Sb+3]`, the Potency entry was “inactive”.

For the compound `CCn1cc[n+](C)c1` (tested in a mixture with another compound), the Potency result is “inactive”.

Take `Nc1nc(N)nc(Cl)n1`: the Potency result was “inactive”.

In the case of `Cc1c([N+](=O)[O-])c(C)c([N+](=O)[O-])c(C(C)(C)C)c1[N+](=O)[O-]`, the Potency result was “inactive”.

Turning to `CN1[C@@H]2CC[C@H]1CC(O)C2` (stereo not given in full), the Potency result is “inactive”.

With `CCC(C)Br` (stereo not given), the Potency entry is “inactive”.

Consider `CCN(CC)Cc1nccn1-c1ccc([N+](=O)[O-])cc1C(=O)c1ccccc1Cl`, for which the Potency result is “inactive”.

Turning to `CC[C@]1(O)CC[C@H]2[C@@H]3CCC4=CCCC[C@@H]4[C@H]3CC[C@@]21C`, the Potency is 10.6 µM (active).

On to `BrCCCBr`, for which the Potency result is “inactive”.

As for `O=c1[nH]c(Cl)c(Cl)cc1Cl`, the Potency result was “inactive”.

As for `CCC(C)c1cccc(C(C)CC)c1O` (stereo not given), the Potency entry was “inactive”.

Regarding `ClC1=C(Cl)[C@]2(Cl)[C@@H]3[C@H]4C[C@H]([C@@H]5O[C@H]45)[C@@H]3[C@@]1(Cl)C2(Cl)Cl`, the Potency entry was “inactive”.

On to `COc1cnc(OC)n2nc(NS(=O)(=O)c3c(OCC(F)F)cccc3C(F)(F)F)nc12`, for which the Potency result was “inactive”.

For the compound `C=CC(=O)[O][Sn]([CH2]CCC)([CH2]CCC)[CH2]CCC`, the Potency was 1.09 µM (active).

`Oc1ccc([C@H]2CNCc3c2ccc(O)c3O)cc1O`: the Potency entry was “inactive”.

For the compound `O=S1(=O)OCC2C(CO1)C1(Cl)C(Cl)=C(Cl)C2(Cl)C1(Cl)Cl` (stereo not given), the Potency entry was “inactive”.

Turning to `CC(=O)[O][Pb]([c]1ccccc1)([c]1ccccc1)[c]1ccccc1`, the Potency is 0.686 µM (active).
